# High-throughput results as filed in PubChem BioAssay.
# Hits are enriched below; roughly 19% of the tested compounds scored in any of these assays.
# KB-3-1 tox = KB-3-1 parental cell cytotoxicity; KB-3-1 viability, CellTiter-Glo ATP luminescence, 72 h; AID 1347075; hit rate 1.4% among 400,000; Potency, µM (titrated, usually from 46.1 µM), most hits filed as cytotoxic; further: nearly all actives have a fitted effect of over 60% in size
#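 Cytotoxicity in the drug-sensitive parental line KB-3-1 was scored as loss of CellTiter-Glo luminescence following 72 h incubation with compound. Values come from curve fitting of normalized concentration-response data.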
# KB-V1 MDR tox = kills drug-selected multidrug resistant KB-V1 cells. hit rate 3.4% among 400,000. KB-V1 MDR cells viability, CellTiter-Glo, 72 h. Potency, µM (doses to about 46.1 µM), hits mostly cytotoxic. AID 1347076; further: nearly all actives have a fitted effect of over 60% in size
#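 Luminescent ATP read-out (CellTiter-Glo, 10 min) measures survival of drug-selected KB-V1 MDR cells after 72 h, 37 degrees C compound exposure. Medium: phenol-red-free DMEM, 10% FBS. Values from fitted concentration-response curves.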
# TDP1 cell noCPT = qHTS for Inhibitors of human tyrosyl-DNA phosphodiesterase 1 (TDP1): qHTS in cells in absence of CPT; DT40 Tdp1-/- hTDP1 cells, no CPT, ATP luminescence, 48 h; Potency, µM (highest dose often 46.2 µM), hits mostly inhibitors; hit rate 15% among 420,000; further: nearly all actives have a fitted effect of over 55% in size
#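 Growth of hTDP1-complemented DT40 Tdp1-knockout cells is measured by ATP luminescence after at least 48 hr compound exposure at 37 °C, with DMSO substituting for the 20 nM CPT used in the parallel screen.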
# TDP1 cell CPT = growth inhibition of DT40 Tdp1-/-;hTDP1 cells with camptothecin (screen for TDP1 inhibitors). chicken DT40 Tdp1-/-;hTDP1 cells + 20 nM CPT, ATP luminescence, 48 h. Potency, µM (series often up to 46.2 µM), usual class: inhibitors. hit rate 12% among 420,000. AID 686979; further: nearly all actives have a fitted effect of over 55% in size
#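 Chicken DT40 Tdp1-/- cells stably complemented with human TDP1 were seeded at 400 cells/well in medium containing 20 nM camptothecin, exposed to pin-transferred compounds, and grown at 37 °C for at least 48 hr. Viability was read as ATP luminescence.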
# HT1080NT lethal = kills 2HG-producing HT-1080-NT fibrosarcoma cells. HT-1080-NT fibrosarcoma viability, CellTiter-Glo ATP luminescence, 48 h. Potency, µM (doses to about 46.1 µM), usual class: cytotoxic. AID 686970. hit rate 1.6% among 360,000;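 further: NT is the 2HG producing partner of a matched IDH1 knockdown line; nearly all actives have a fitted effect of over 55% in size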
#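 Compounds were tested in concentration-response format on HT-1080-NT cells for 48 hours at 37 degrees C. Cell viability came from CellTiter-Glo luminescence; curves were classified by r2, response magnitude and activity.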
# HT1080 IDH1KD tx = HT-1080 IDH1 knockdown cell toxicity (counter line). HT-1080 IDH1 knockdown viability, ATP luminescence, 48 h. Potency, µM (top dose mostly 46.1 µM), actives largely listed as cytotoxic. hit rate 2% among 360,000
#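 Cytotoxicity counter-line: IDH1KD HT-1080, 48 h, CellTiter-Glo. Curves classed by r2, magnitude and activity.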
# Hits are given with their value; n = inactive; u = inconclusive; x = not tested or not shown; [ ] = another dose, or the depositor's remark. The call rests on the fitted dose curve; in most records, active means well fitted curve in the direction sought with a large enough effect; inconclusive means small, poorly fitted or top-dose-only effect, or another doubt; inactive means no such curve, though single readings can be large; an effect the other way counts as inactive or inconclusive.
SMILES,KB-3-1 tox,KB-V1 MDR tox,TDP1 cell noCPT,TDP1 cell CPT,HT1080NT lethal,HT1080 IDH1KD tx
COc1ccc(-c2cc(C(F)(F)F)nc(S(=O)(=O)CCCC(=O)Nc3cccnc3Cl)n2)cc1OC,n,n,3.7µM,2.3µM,u,10µM
CCCCn1c(C23CC4CC(CC(C4)C2)C3)n[nH]c1=S,n,n,u,n,n,n
CCC(C(=O)Nc1cccc(Cl)c1C)n1nc(C)c2sc3ccccc3c2c1=O (stereo not drawn),n,n,u,u,x,x
Cc1ccc2nc(-c3ccc(Cl)s3)c(Nc3ccc4c(c3)OCCO4)n2c1,n,n,u,u,x,x
O=C(Nc1ccccc1Cl)c1cc(C2CCCN(C(=O)c3ccc4c(c3)CCO4)C2)on1 (stereo not drawn),n,n,15µM,13µM,u,n
O=C(COc1ccccc1)N1CCN(S(=O)(=O)c2ccc(Br)cc2)CC1,n,n,n,n,n,n
OC(COc1ccccc1)CN1C2=NCCCN2c2ccccc21 (stereo not drawn),n,n,10µM,u,n,n
CCCc1cc(NCC2CCCO2)n2c(nc3ccccc32)c1C#N (stereo not drawn),n,u,23µM,18µM,n,n
CC(=O)c1cccc(NC(=O)C2Cc3c(-c4ccccc4)ccnc3O2)c1 (stereo not drawn),n,n,13µM,20.6µM,n,n
Cc1ccc2[nH]c(CSc3nnc(NC(=O)c4ccccc4F)s3)cc(=O)c2c1,n,n,10µM,10µM,x,x
CC(=O)Nc1ccc(-c2cn3cc(C)ccc3n2)cc1,n,16µM,n,n,n,n
Cc1ccc(NC(=O)c2nn(C)c3c2CS(=O)(=O)c2ccccc2-3)c(Cl)c1,n,n,n,n,x,x
COc1ccccc1N1CCN(C(=O)c2ccc([N+](=O)[O-])s2)CC1,u,u,u,u,n,n
O=C(Nc1nc2ccc(Oc3ccccc3)cc2s1)c1cc([N+](=O)[O-])ccc1N1CCOCC1,n,n,13µM,u,n,n
Cc1cc(=O)oc2c(CN(C)Cc3ccccc3)c(O)ccc12,n,n,n,n,n,n
O=C(CN1CCOCC1)Nc1nc(-c2ccccc2Cl)cs1,n,n,n,n,n,n
O=C(CSc1nccn1-c1cccc(Cl)c1)Nc1ccc2c(c1)OCO2,x,x,n,u,x,x
COc1ccc(C)cc1N/C(N)=N/c1nc(C)cc(C)n1,n,u,16µM,21µM,n,n
COc1ccc(C(C)=NOC(=O)c2c(-c3ccccc3Cl)noc2C)cc1CN1CCOCC1,n,n,7.3µM,u,n,n
O=C(NCc1ccc(Cl)cc1)C1CCN(S(=O)(=O)c2cc([N+](=O)[O-])ccc2Cl)CC1,n,n,16µM,23µM,n,n
CCN(CC)S(=O)(=O)c1ccc(-c2nnc(SCC(=O)N3c4ccccc4CC3C)o2)cc1 (stereo not drawn),n,u,21µM,21µM,n,n
Cc1ccc2c(c1C)NC(=O)C21N2CCCC2C(C(=O)c2ccc3ccccc3c2)C12C(=O)Nc1ccccc12 (stereo not drawn),u,u,11.6µM,23.1µM,n,n
CN(C)C(=O)c1ccc(=O)n(Cc2ccc(Cl)cc2Cl)c1,n,n,n,n,n,n
COc1ccc(NC(=O)Cn2c(=O)n(CCc3ccccc3)c(=O)c3ccccc32)cc1,n,n,u,n,x,x
Cc1ccc(C(=O)CC(C(=O)O)P(=O)(c2ccccc2)c2ccccc2)cc1 (stereo not drawn),n,n,n,n,n,u
SMILES,KB-3-1 tox,KB-V1 MDR tox,TDP1 cell noCPT,TDP1 cell CPT,HT1080NT lethal,HT1080 IDH1KD tx
c1ccc(CN2CCC(CNc3ncnc4ccccc34)C2)cc1 (stereo not drawn),n,u,10µM,21µM,u,n
CC1CCc2cc(F)ccc2N1C(=O)CSc1nnc(-c2cccs2)n1C (stereo not drawn),n,7.3µM,n,n,n,n
CCn1nnnc1NCc1cccn1C,n,n,n,n,n,n
COc1ccccc1NC(=O)C(Cc1ccccc1)NS(=O)(=O)c1ccc2c(c1)c(=O)n(C)c(=O)n2C (stereo not drawn),n,n,u,23µM,x,x
COc1cccc(CNc2nc3cc(-c4cscc4C)sc3c(=O)n2C)c1,n,u,21µM,u,u,u
CCNc1ccc(Br)cc(C(=O)/C=C/c2c(Cl)cccc2Cl)c1=O,u,n,4.61µM,5.17µM,u,u
COC(=O)c1ccccc1NC(=O)CCCS(=O)(=O)c1nc(-c2ccccc2OC)cc(C(F)(F)F)n1,n,n,n,n,x,x
COc1cc(/C=N/Nc2nc(C)nc3c2cnn3-c2ccccc2)ccc1O,u,8.2µM,2.9µM,2.9µM,u,u
O=C(Cn1cc(SCc2ccc(Cl)cc2)c2ccccc21)N1CCOCC1,n,n,21µM,u,n,n
CCOc1ccc(S(=O)(=O)N2CCC(C(=O)N3CCCC3)CC2)cc1C,n,u,u,n,n,n
O=C(COC(=O)c1ccc2c(=O)n3c(nc2c1)CCC3)NC1CCS(=O)(=O)C1 (stereo not drawn),n,n,n,n,n,n
C[C@H](CO)N1C[C@H](C)[C@H](CN(C)S(=O)(=O)c2cccc(F)c2)Oc2cc(Br)ccc2S1(=O)=O,n,n,21µM,26µM,n,n
CC(C)CCN1CCN(CC#Cc2ccccc2)CC1CCO (stereo not drawn),n,n,u,n,n,n
O=C1/C(=C\c2cc(Br)cc(Br)c2O)SC(=S)N1Cc1ccccc1,u,n,14.6µM,13µM,n,n
Cc1ccc(S(=O)(=O)N2CCN(c3ccnc(-c4cccs4)n3)CC2)cc1,x,x,u,u,n,n
COc1ccc(NC(=O)CCc2c(C)nc3cc(-c4cccc(F)c4)nn3c2C)cc1Cl,n,n,13µM,16µM,x,x
O=C(O)Cc1ccc2[nH]c3ccc(CC(=O)O)cc3c2c1,n,n,n,n,n,n
Cc1nn(-c2ccccc2)c(Cl)c1/C=N/NC(=O)OC(C)(C)C,n,13µM,16µM,u,n,n
Cc1ccc2[nH]c(CSc3nnc(NC(=O)COc4ccccc4C)s3)cc(=O)c2c1,n,n,u,u,x,x
O=C(Nc1ccn(CCCNCc2cccc3ccccc23)c(=O)n1)OCc1ccccc1,n,n,u,u,u,u
CC(=O)NC(C)(c1ccccc1)c1nc(-c2ccc(F)c(Cl)c2)cs1 (stereo not drawn),n,n,23µM,15µM,n,u
CC(Sc1ccc2ccccc2c1)C(=O)NC(N)=O (stereo not drawn),n,n,n,n,n,n
